The text below walks through data of PubChem BioAssay (EPA / NIEHS).

Structures are written as SMILES. Activity calls are given as the source filed them. The calls were made as follows: active = hit-call score of the fitted dose curve at least 0.9, where 1 is the maximum; inactive = score below 0.9.

Read-out in the assay: Vascular cell adhesion molecule 1 (VCAM1), VCAM1 (gene 7412)
In words: BSK_LPS_VCAM1: BioMAP Diversity Plus: LPS Assay for Vascular cell adhesion molecule 1 (VCAM1) Biomarker Activity (AID 2283086). Particulars: primary human HUVEC with PBMC; actives raise or lower the signal. Here is the method:
BSK_LPS is a cell-based, multiplexed-readout assay that uses umbilical vein endothelium and peripheral blood mononuclear cells, a human vascular primary cell co-culture, with measurements taken at 24 hours after chemical dosing in a 96-well plate.BSK_LPS_VCAM1 is an assay component measured in the BSK_LPS assay. It measures VCAM-1 antibody related to regulation of gene expression using ELISA technology.Data from the assay component BSK_LPS_VCAM1 was analyzed into 1 assay endpoint. This assay endpoint, BSK_LPS_VCAM1, was analyzed with bidirectional fitting relative to DMSO as the negative control and baseline of activity. Using a type of binding reporter, gain or loss-of-signal activity can be used to understand changes in the signaling as they relate to the gene VCAM1. Furthermore, this assay endpoint can be referred to as a primary readout, because this assay has produced multiple assay endpoints where this one serves a signaling function. To generalize the intended target to other relatable targets, this assay endpoint is annotated to the cell adhesion molecules intended target family, where the subfamily is Immunoglobulin CAM.
The levels of cell surface (or secreted, indicated by the prefix "s") biomarker endpoints were measured by ELISA. Overt cytotoxicity to cells in confluent adherent cultures (all systems other than the BT system) was assessed by measuring total protein levels using sulforhodamine B (SRB) staining in parallel cultures at the time of biomarker measurements, indicated as SRB endpoints. For proliferation assays for adherent cell types, individual cell types are cultured at sub-confluence and relative cell numbers quantified by SRB staining at time points optimized for each system (48 h: 3C and CASM3C systems; 72 h: BT and HDF3CGF systems; 96 h: SAg system). SRB was performed by staining cells with 0.1% SRB after fixation with 10% TCA and reading wells at 560 nm.Viability and proliferation of PBMC (T cells) was quantified by Alamar Blue reduction for the SAg and BT systems. For PBMC viability (referred to as PBMC Cytotoxicity within the assay endpoint names), cells were plated (75,000/well in a 96-well plate) and then chemical samples added for 1 h before addition of activators, SEB and TSST-1 (20 ng/mL final concentration each). Cells were incubated for 90 h. Then, Alamar Blue (20 uL/well) (Invitrogen, Cat DAL1100) was added for 6 h, and the plates were read with a fluorescence microplate reader at 546/580 nm (excitation/emission). For PBMC proliferation, cells were plated and activated as above but incubated for only 16 h prior to addition of Alamar Blue. Plates were read after 6 h.
With `Cc1cc(Cc2ccc(N)c(C)c2)ccc1N`, the result was inactive.

As for `CCCCC(CC)CO` (stereo not given), the result was inactive. On the same count and under the same terms, under `c1ccc2occc2c1` stands “inactive”.

As to `COc1ccc(C(=O)Nc2nc3ccccc3c(NCc3ccccc3)c2C#N)cc1`, the AC50 is 4.78 µM (active). On the same count and under the same terms, under `O=C1OC(c2ccc(O)cc2)(c2ccc(O)cc2)c2ccccc21` stands 30.7 µM (active); under `Oc1ccccc1O`, 2.79 µM (active). On to `C/C=C/C=C/C(=O)O`, for which the result was inactive. The same measure, in the same setting: under `CCc1nc(N)nc(N)c1-c1ccc(Cl)cc1` stands “inactive”; under `NC=O`, “inactive”.

In the case of `CC1=C(C)S(=O)(=O)CCS1(=O)=O`, the AC50 is 11.5 µM (active). As for `NC(=Nc1ccccc1)Nc1ccccc1`, the result was inactive. Still for that read-out and setting: under `O=C(O)c1cccnc1` stands “inactive”. On the same count and under the same terms, under `CCOCCOCCO` stands “inactive”; under `O=[Si]=O`, “inactive”. In the case of `CCc1cc(C2=C(C(=O)O)N(c3ccccc3C(F)(F)F)S(=O)(=O)c3ccccc32)cc2c1OCO2`, the result was inactive. For the compound `CC(=O)CC(c1ccccc1)c1c(O)c2ccccc2oc1=O` (stereo not given), the outcome was inactive. Still for that read-out and setting: under `Cc1ccc(C(C)(C)C)c(O)c1` stands “inactive”. Same read-out and setting: under `CC1(C)C(=O)NC(=O)N1CO` stands “inactive”.

Consider `O=C1CCCCC1`, for which the result was inactive. With `CCCCCCC(CCCCCCCCCCC(=O)OCC(COC(C)=O)OC(C)=O)OC(C)=O` (stereo not given), the result was inactive. Still for that read-out and setting: under `C=CCc1ccc(OC)c(OC)c1` stands “inactive”; under `CCCCOC(=O)CCCCC(=O)OCCCC`, “inactive”.

For `CCCC[C@H]1CN(CC2CCOCC2)C(=O)OC12CCN(C1(C)CCN(C(=O)c3c(C)ncnc3C)CC1)CC2`, the outcome was inactive. Still for that read-out and setting: under `OCC(O)CO` stands “inactive”; under `CCCCc1nc2cccnc2n1Cc1ccc(-c2ccccc2-c2nnn[nH]2)cc1`, “inactive”; under `CC(=O)O[C@]1(C(C)=O)CC[C@H]2[C@@H]3C=C(Cl)C4=CC(=O)[C@@H]5C[C@@H]5[C@]4(C)[C@H]3CC[C@@]21C`, “inactive”.

As to `COc1ccc(OC(F)(F)F)cc1CN[C@H]1CCCN[C@H]1c1ccccc1`, the AC50 is 14.6 µM (active). On to `CS(=O)(=O)c1ccc([C@@H](C[C@H]2CCC(=O)C2)C(=O)Nc2cnccn2)cc1Cl`, for which the result was inactive. Same read-out and setting: under `O=Cc1ccccc1C=O` stands “inactive”; under `CC(C)c1cccc(C(C)C)c1NC(=O)NS(=O)(=O)c1cc(C(C)(C)O)co1`, “inactive”.

Turning to `CC(=O)O`, the outcome was inactive. On the same count and under the same terms, under `CCCCCCCCCCCCCCOS(=O)(=O)O` stands “inactive”. On the same count and under the same terms, the result for `CO[C@@H]1COCC[C@@H]1N[C@@H]1CC[C@@](C(=O)N2CCc3ncc(C(F)(F)F)cc3C2)(C(C)C)C1` reads “inactive”; that for `CN(C)CCCN(C)CCCN(C)C`, “inactive”. For the compound `Cc1cc(SC2=C(O)C[C@@](CCc3ccc(N)cc3)(C(C)C)OC2=O)c(C(C)(C)C)cc1CO`, the outcome was inactive. Same read-out and setting: the result for `CC(C)(C)c1ccccc1` reads “inactive”; that for `S=c1[nH]c2ccccc2s1`, “inactive”. As to `CC(C)(O)c1ccc(CNC(=O)c2cccnc2Oc2ccc(F)cc2)cc1`, the outcome was inactive. Consider `CC(=O)OC1CC(C)OC(C)O1` (stereo not given), for which the outcome was inactive. The same measure, in the same setting: the result for `CC(N)=O` reads “inactive”.

By AC50 is commonly meant the midpoint of the concentration-response curve, whichever way the signal moves.
